# Results from PubChem BioAssay (NCATS).
# Records with an inconclusive call do not appear. Unmarked numbers belong to inactive results. The source made the active and inactive calls. Calls follow the shape of the dose curve; as a rule, active = well fitted inhibition curve with a large enough effect; inconclusive = small, poorly fitted or top-dose-only effect; inactive = flat fitted curve, though single readings scatter.
# Key:
# TAB165 = test: qHTS profiling for inhibitors of Plasmodium falciparum proliferation (AID 504749); also: potency is read from the fitted curve at half-maximal effect; conditions: P. falciparum in erythrocytes, SYBR Green DNA, 72 h; series mostly up to 28.7 µM
# In short: (§1)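 Quantitative HTS: compounds pinned into medium, infected erythrocytes added (0.3% parasitemia, 2.5% hematocrit), 72 h culture at 37 C under 5% CO2. Saponin/Triton lysis with SYBR Green I, overnight RT, then fluorescence read.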
# CRL-7250 = normal cell line; test: Cytotoxic Profiling of Annotated Libraries Using Quantitative High-Throughput Screening (AID 1296008); conditions: Five cell lines viability, CellTiter-Glo ATP luminescence, 48-72 h; max response: stronger effect = lower value; also: potency is read from the fitted curve at half-maximal effect; as to max response: % is scaled to controls: 0 for no effect and ±100 for the full control effect
# In short: (§2)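 Compounds were pin-transferred onto cells and incubated 48 or 72 hr at 37 degree Celsius, 95% humidity. CellTiter-Glo was added, plates sat 10 min at room temperature, then ATP-coupled luminescence was imaged as the viability read-out.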
# HaCat [1] = test: as above; conditions: Five cell lines viability, CellTiter-Glo ATP luminescence, 48-72 h; max response: stronger effect = lower value
# In short: as §2
# NIH3T3 = test: as above; conditions: Five cell lines viability, CellTiter-Glo ATP luminescence, 48-72 h; max response: stronger effect = lower value
# In short: as §2
# TAB113 = test: qHTS profiling for inhibitors of Plasmodium falciparum proliferation (AID 504749); also: potency is read from the fitted curve at half-maximal effect; conditions: P. falciparum in erythrocytes, SYBR Green DNA, 72 h; series mostly up to 28.7 µM
# In short: as §1
# W2 = test: as above; conditions: P. falciparum in erythrocytes, SYBR Green DNA, 72 h; series mostly up to 28.7 µM
# In short: as §1
# HEK293 = test: Cytotoxic Profiling of Annotated Libraries Using Quantitative High-Throughput Screening (AID 1296008); conditions: Five cell lines viability, CellTiter-Glo ATP luminescence, 48-72 h; max response: stronger effect = lower value; also: potency is read from the fitted curve at half-maximal effect; as to max response: % is scaled to controls: 0 for no effect and ±100 for the full control effect
# In short: as §2
# KB-3-1 = test: as above; conditions: Five cell lines viability, CellTiter-Glo ATP luminescence, 48-72 h; max response: stronger effect = lower value
# In short: as §2
# HACAT [2] = test: qHTS assay to identify novel small-molecules to repurpose for Merkel cell carcinoma treatment (AID 1296009); conditions: MCC and control cell lines, CellTiter-Glo viability, 72 h; at 44.8 µM (top of the series) unless noted
# In short: (§3)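 Viability readout: ATP luminescence (CellTiter-Glo) after 72 hr drug exposure at 37 degree celsius. Dose-response format was 8 points for NPC and 11 points for MIPE; data normalized to in-plate controls.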
# HEK293T = test: as above; conditions: MCC and control cell lines, CellTiter-Glo viability, 72 h; at 44.8 µM (top of the series) unless noted
# In short: as §3
# Also: nearly all actives have a fitted effect of over 60% in size.
compound,measurement,setting,value
COc1ccc(C(Cl)=C(c2ccc(OC)cc2)c2ccc(OC)cc2)cc1,Potency,TAB165,2.51 µM (active)
same,outcome,CRL-7250,inactive
same,max response,HaCat [1],-3.14%
same,max response,NIH3T3,-2.4%
FC(F)(F)C(F)(F)C(F)(F)C(F)(F)C(F)(F)C(F)(F)C(F)(F)C(F)(F)Br,Potency,TAB113,inactive
same,Potency,TAB165,inactive
same,Potency,W2,inactive
same,max response,HEK293,0.523%
same,outcome,HaCat [1],inactive
same,max response,KB-3-1,13.3%
same,max response,NIH3T3,-4.33%
same,outcome,HACAT [2],inactive
C[C@@H](O)[C@H]1C(=O)N2C(C(=O)O)=C([C@H]3CCCO3)S[C@H]12,max response,HEK293,-1.4%
same,outcome,HaCat [1],inactive
same,max response,KB-3-1,3.93%
same,outcome,NIH3T3,inactive
same,outcome,HACAT [2],inactive
CO[C@H]1C=CO[C@@]2(C)Oc3c(C)c(O)c4c(O)c(c(/C=N/N5CCN(C)CC5)c(O)c4c3C2=O)NC(=O)/C(C)=C\C=C[C@H](C)[C@H](O)[C@@H](C)[C@@H](O)[C@@H](C)[C@H](OC(C)=O)[C@@H]1C,max response,CRL-7250,1.9%
same,max response,HaCat [1],-21.6%
same,max response,NIH3T3,-0.808%
CCCCNc1ccc(C(=O)OCCOCCOCCOCCOCCOCCOCCOCCOCCOC)cc1,Potency,TAB113,inactive
same,Potency,W2,inactive
same,max response,CRL-7250,-14.1%
same,max response,HaCat [1],0.553%
same,max response,KB-3-1,-13.9%
same,max response,NIH3T3,-8.1%
COc1cc(C(=O)N2CCCCCCC2)cc(OC)c1OC,Potency,TAB113,inactive
same,Potency,TAB165,inactive
same,Potency,W2,inactive
same,max response,HEK293,0.115%
same,outcome,HaCat [1],inactive
same,max response,KB-3-1,-4.88%
same,max response,NIH3T3,2.92%
same,outcome,HACAT [2],inactive
C#C[C@]1(O)CC[C@H]2[C@@H]3[C@H](C)CC4=C(CCC(=O)C4)[C@H]3CC[C@@]21C,max response,CRL-7250,-3.96%
same,outcome,HaCat [1],inactive
same,max response,NIH3T3,-7.98%
same,outcome,HACAT [2],inactive
NC(=O)n1c(O)c(C(=O)c2cccs2)c2cc(Cl)ccc21,Potency,TAB113,inactive
same,Potency,TAB165,inactive
same,max response,CRL-7250,4.52%
same,outcome,HaCat [1],inactive
same,max response,NIH3T3,0.218%
same,outcome,HACAT [2],inactive
O=C1c2cccc3c2[C@H](CCC3)CN1[C@@H]1CN2CCC1CC2,Potency,HEK293,21.1 µM (active)
same,max response,HaCat [1],-46%
same,max response,KB-3-1,-11.9%
OC(C#CCN1CCCC1)(c1ccccc1)c1ccccc1,Potency,TAB165,11.2 µM (active)
same,Potency,W2,2.13 µM (active)
same,outcome,CRL-7250,inactive
same,outcome,HaCat [1],inactive
same,max response,KB-3-1,0.398%
same,max response,NIH3T3,-3.64%
same,outcome,HACAT [2],inactive
O=C(CN1CCN(Cc2ccc3c(c2)OCO3)CC1)N1c2ccccc2Sc2ccccc21,Potency,TAB165,10 µM (active)
same,Potency,W2,6.01 µM (active)
same,max response,CRL-7250,-6.96%
same,outcome,HaCat [1],inactive
same,outcome,NIH3T3,inactive
same,outcome,HACAT [2],inactive
CC(C)(C)CC(C)(C)c1ccc(O)c(-n2nc3ccccc3n2)c1,Potency,TAB113,10 µM (active)
same,Potency,TAB165,12.6 µM (active)
same,Potency,W2,6.01 µM (active)
same,max response,HEK293,-0.0454%
same,outcome,HaCat [1],inactive
same,max response,KB-3-1,2.75%
same,max response,NIH3T3,3.67%
same,outcome,HACAT [2],inactive
CCN1/C(=C/C=C/c2sc3ccccc3[n+]2CC)Sc2ccccc21,Potency,TAB113,0.141 µM (active)
same,Potency,TAB165,0.141 µM (active)
same,Potency,W2,0.0953 µM (active)
same,Potency,CRL-7250,0.13 µM (active)
same,Potency,HaCat [1],2.91 µM (active)
same,Potency,KB-3-1,7.31 µM (active)
same,Potency,NIH3T3,1.84 µM (active)
O=C(NC1CCN(CCc2c[nH]c3ccccc23)CC1)c1ccccc1,Potency,TAB113,inactive
same,Potency,TAB165,inactive
same,max response,CRL-7250,-5.92%
same,outcome,HaCat [1],inactive
same,max response,NIH3T3,-2.1%
same,outcome,HACAT [2],inactive
O=C(N/N=C/c1ccc([N+](=O)[O-])o1)c1ccc(O)cc1,Potency,HEK293,7.5 µM (active)
same,max response,HaCat [1],-33.9%
same,max response,KB-3-1,-13.9%
N#C/C(=C1\SCC(c2ccccc2Cl)S1)n1ccnc1 (stereo not drawn),max response,HEK293,-7.28%
same,outcome,HaCat [1],inactive
same,max response,KB-3-1,0.837%
same,max response,NIH3T3,-9.88%
same,outcome,HACAT [2],inactive
O=C1OC2(c3ccccc31)c1cc(Br)c(O)c(Br)c1Oc1c2cc(Br)c(O)c1Br,outcome,HEK293,inactive
same,outcome,HaCat [1],inactive
same,max response,KB-3-1,-24.7%
same,max response,NIH3T3,-4.74%
same,outcome,HACAT [2],inactive
same,outcome,HEK293T,inactive
CCOc1ccccc1OCCN[C@H](C)Cc1ccc(OC)c(S(N)(=O)=O)c1,Potency,TAB113,inactive
same,Potency,TAB165,inactive
same,max response,HEK293,-5.03%
same,outcome,HaCat [1],inactive
same,max response,KB-3-1,4.78%
same,max response,NIH3T3,2.8%
same,outcome,HACAT [2],inactive
c1ccc(-c2nc[nH]c2-c2ccccc2)cc1,Potency,TAB113,inactive
same,Potency,TAB165,inactive
same,Potency,W2,inactive
same,max response,CRL-7250,-18.7%
same,max response,HaCat [1],-29.5%
same,max response,KB-3-1,23.6%
same,max response,NIH3T3,-7.14%
CN(C)CCOC(c1ccc(Cl)cc1)c1ccccn1 (stereo not drawn),Potency,TAB113,inactive
same,Potency,W2,1.07 µM (active)
same,max response,HEK293,-23.8%
same,max response,KB-3-1,10.7%
CCc1ccc(C(=O)C(C)CN2CCCCC2)cc1 (stereo not drawn),Potency,TAB113,inactive
same,Potency,TAB165,inactive
same,max response,HEK293,-19.7%
same,outcome,HaCat [1],inactive
same,max response,NIH3T3,-2.26%
same,outcome,HACAT [2],inactive
C#C[C@]1(O)CC[C@H]2[C@@H]3CCC4=Cc5oncc5C[C@]4(C)[C@H]3CC[C@@]21C,Potency,TAB113,inactive
same,Potency,TAB165,inactive
same,Potency,W2,inactive
same,Potency,HEK293,21.1 µM (active)
same,max response,KB-3-1,-24%
CCO[C@@H]1O[C@H](C(COCc2ccccc2)OCc2ccccc2)[C@H](OCc2ccccc2)[C@H]1O (stereo partly drawn),Potency,HEK293,16.8 µM (active)
same,max response,KB-3-1,-15.4%
CN(Cc1ccc(C(C)(C)C)cc1)Cc1cccc2ccccc12,Potency,W2,9.53 µM (active)
same,max response,NIH3T3,-14%
Nc1nc(N)c(-c2ccccc2)s1,Potency,TAB113,inactive
same,Potency,TAB165,inactive
same,Potency,W2,inactive
same,max response,HEK293,-1.75%
same,max response,HaCat [1],-10.8%
same,max response,KB-3-1,-0.967%
same,max response,NIH3T3,2.51%
CCCCCCCCCCCCCC[N+](C)(C)Cc1ccccc1,Potency,TAB113,6.31 µM (active)
same,Potency,TAB165,5.62 µM (active)
same,Potency,W2,4.26 µM (active)
same,Potency,HEK293,2.99 µM (active)
same,Potency,HaCat [1],11.9 µM (active)
CCC1Nc2cc(Cl)c(S(N)(=O)=O)cc2S(=O)(=O)N1 (stereo not drawn),Potency,TAB113,inactive
same,Potency,TAB165,inactive
same,Potency,W2,inactive
same,outcome,HEK293,inactive
same,max response,HaCat [1],3.1%
same,max response,KB-3-1,-3.7%
same,max response,NIH3T3,3.7%
same,outcome,HEK293T,inactive
